PTHR1 agonist: PTHR1 (human) receptor agonism; Q03431; HEK293 GP2 PTHR1 cells, GloSensor cAMP luminescence, 1 h; Potency, µM (series often up to 115 µM), for the others: top-dose activation, most hits filed as activators; hit rate 0.075% among 410,000; note: potency is the fitted concentration of half-maximal effect; nearly all actives have a fitted effect of over 55% in size
Target sequence (Q03431 whole entry, looked up): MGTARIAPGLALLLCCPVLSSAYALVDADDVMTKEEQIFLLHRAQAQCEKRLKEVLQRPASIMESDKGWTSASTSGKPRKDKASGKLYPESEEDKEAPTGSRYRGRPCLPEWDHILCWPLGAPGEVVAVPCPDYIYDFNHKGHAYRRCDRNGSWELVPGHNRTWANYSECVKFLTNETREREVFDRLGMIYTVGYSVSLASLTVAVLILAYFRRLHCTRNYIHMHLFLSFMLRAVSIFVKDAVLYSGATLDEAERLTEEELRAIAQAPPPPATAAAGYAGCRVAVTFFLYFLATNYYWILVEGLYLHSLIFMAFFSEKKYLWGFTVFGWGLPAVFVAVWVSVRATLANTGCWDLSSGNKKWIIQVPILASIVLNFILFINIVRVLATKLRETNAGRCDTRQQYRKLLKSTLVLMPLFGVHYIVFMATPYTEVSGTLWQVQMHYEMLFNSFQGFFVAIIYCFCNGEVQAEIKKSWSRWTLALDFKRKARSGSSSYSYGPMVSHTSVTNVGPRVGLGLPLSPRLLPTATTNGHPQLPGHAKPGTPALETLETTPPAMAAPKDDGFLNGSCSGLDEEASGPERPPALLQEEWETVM
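HEK-293-derived GP2 cells expressing PTHR1 and a GloSensor cAMP reporter, 3,000/well, plated overnight, given luciferin plus IBMX (each 0.5 mM as added) for 1 h at 37 °C, then compound for 1 h at 37 °C. Luminescence was read after 15 min at room temperature.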
Mito fusion act: blocks mitochondrial division or promotes mitochondrial fusion; S. cerevisiae fusion-defective mutant growth rescue, CellTiterGlo 48 h; Potency, µM (highest dose often 46.1 µM), without a hit: at the top dose growth rescue (activation), most hits filed as activators; hit rate 0.23% among 320,000; note: potency is the fitted concentration of half-maximal effect; % of control where 0% means no effect; nearly all actives have a fitted effect of over 45% in size
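Growth-rescue viability read-out: after 48 h at the non-permissive 37C in glycerol/ethanol YPEG, yeast mitochondrial fusion mutants are measured by CellTiterGlo luminescence; compounds (23 nl pinned per well) restoring growth score as division inhibitors or fusion activators.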
BCR signal inh: inhibitors of chronic active B-cell receptor signaling. ABC-DLBCL IkBa-CBG/CBR reporter, luminescence ratio, 4 h. Potency, µM (doses to about 46.1 µM), inactives show at the highest dose activity change, negative = inhibition, usual class: inhibitors. hit rate 0.05% among 340,000. AID 493014; active = well fitted inhibition curve with a large enough effect in the signal ratio, with a control signal flat, not every such curve was filed as active; inconclusive = small, poorly fitted or top-dose-only effect, or effect the other way, or a change in a side signal; the % refers to the signal ratio;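 note: potency is the fitted concentration of half-maximal effect; plate controls were basal doxycycline-induced cells for no effect and cells given 10 µM MG132 for full effect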
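Doxycycline induced both beetle luciferases in TMD8 lymphoma cells; IKK-driven degradation limits the IkappaBalpha-fused green signal, while red luminescence normalises for cell number and nonspecific effects. Compounds tested up to 46 uM, 4 hrs.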
TCR act: T cell receptor activation. primary human leukocytes, anti-CD3, IL-2 HTRF, 48 h. Potency, µM (highest dose often 9.22 µM), inactives show at the top dose activation of IL-2 secretion, actives largely listed as activators. 330,000 tested, under 10 active; note: % of control where 0% means no effect
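Primary human leukocytes receive a-CD3 beads and test compound and are incubated 48 hr. Secreted IL-2 is then assayed by HTRF, measuring 665nm acceptor emission after 320nm excitation of the europium donor.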
BRCA1 expr act: increases BRCA1 expression; MCF7-BRCA1-FFLuc reporter, luminescence, 48 h; response scale: scaled: vehicle 0%, 10 µM genistein 100%; Potency, µM (titrated, usually from 46.1 µM), without a hit: at the top dose activation, hits mostly activators; hit rate 1.1% among 380,000; AID 624202; note: potency is the fitted concentration of half-maximal effect; nearly all actives have a fitted effect of over 80% in size
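First, MCF7-BRCA1-FFLuc cells (2000/well) attach for 2 h; next, compounds are pin-added and incubated 48 h at 37 °C; finally, luciferase reagent is added and luminescence read after 15 min.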
IL2 activator: activates IL-2 in a cell-based reporter assay; IL-2 activation reporter assay, cell-based qHTS; stimulated with anti-CD3/CD4/CD28 beads; in transgenic mouse T cells; activation, % (series mostly up to about 46 µM); hit rate 0.065% among 360,000; AID 652025; in the data active = activation above about 50%; inconclusive = mostly about 30% to 49%; note: 0% is about no effect
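Screening format: compound pinned onto unstimulated transgenic mouse T cells, 60 min incubation, then anti-CD3/anti-CD4/anti-CD28 bead stimulation for 18 hours at 37 degrees C, followed by EGFP and DsRed detection.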
An asterisk follows results filed as active; i = inactive; ? = inconclusive; nt = no result given; ! = a repeat was not active; [ ] = remark or other dose. Compounds with a hit are over-represented: about 1.3% of the library has one in this group of screens. Unless noted, calls come from the whole dose curve; as a rule, active = well fitted curve in the direction sought with a large enough effect; inconclusive = small, poorly fitted or top-dose-only effect, or another doubt; inactive = no such curve, though single readings can be large; an effect the other way counts as inactive or inconclusive.

SMILES	PTHR1 agonist	Mito fusion act	BCR signal inh	TCR act	BRCA1 expr act	IL2 activator
COc1ccc2cc(CN(CC3CCCO3)C(=S)NCc3ccco3)c(=O)[nH]c2c1 (stereo not drawn)	-11%	9%	?	7%	4%	-6
C/C(=N\O)c1c(O)cc(-c2ccccc2)n(-c2ccccc2)c1=O	i	2%	-27%	0%	-2%	-3
O=C(CNC(=O)c1ccco1)Nc1ccc(Cl)cc1	i	1%	0%	-9%	13µM*	5
Cc1cc(C)n(-c2ccc(C(=O)Nc3sccc3C(N)=O)cc2)n1	-23%[57.5 µM]	7%	-10%	1%	1µM*	1
CC(OC(=O)c1ccc([N+](=O)[O-])o1)C(=O)Nc1nc(-c2ccc(F)c(F)c2)cs1 (stereo not drawn)	-54%	8%	14%	-1%	13µM*	0
COc1ccc(CCSc2n[nH]c(C(C)C)n2)cc1	nt	nt	nt	nt	21%	nt
Clc1nc(NCC2CCCO2)c2[nH]cnc2n1 (stereo not drawn)	nt	nt	nt	nt	8%	nt
Cc1sc(NC(=O)C2CCCCC2)c(C#N)c1-c1ccccc1	i	4%	?	2%	7.1µM*	-1
CC1CCN(c2oc(-c3ccccc3Cl)nc2C#N)CC1	-13%	9%	?	5%	6.3µM*	0
Cc1ccc(C2(C)CC(C)(C)N(C(=O)CSc3nnc(C)s3)c3ccccc32)cc1 (stereo not drawn)	-33%	?	4%	-4%[46.1 µM]	-51%	-4
CC(C)(Oc1ccc(Cl)cc1)C(=O)N1CCN(c2ccccn2)CC1	-18%[57.5 µM]	14µM*	?	5%[46.1 µM]	-30%	0
O=C(Nc1cccc(-c2nc3ncccc3o2)c1)c1cc2ccccc2o1	-62%	13µM*	?	-5%	-32%	-2
CC[n+]1ccc(/C=C/c2c[nH]c3ccccc23)cc1	i	0%	0%	7%	-8%	211*
C=CCn1cccc(C(=O)Nc2ccc(C)cc2)c1=O	-87%	13%	-2%	-3%	?	-2
CC1(C)CC(NC(=O)c2cc(S(=O)(=O)N3CCOCC3)c(Cl)cc2Cl)CC(C)(C)N1	i	1%	0%	-3%	4%	7
CC(=O)Nc1ccc(N=Nc2c(C)[nH]n(C(N)=S)c2=O)cc1	-9%	3%	0%	0%	10µM*	2
Cc1ccc(CNC(=O)c2ccc3c(c2)N(Cc2cccc(C)c2)C(=O)CS3)cc1	i	nt	nt	nt	-32%	nt
Cc1ccc(C)n1-c1ccc(-c2nnco2)cc1	nt	2%	0%	nt	nt	nt
c1ccc(SCc2nc3ccccc3s2)nc1	-21%	-8%	?	-2%	3.2µM*	-2
O=C(NCc1cccnc1)c1cc(C(=O)NCc2cccnc2)cc([N+](=O)[O-])c1	i	nt	nt	nt	1%	-2
Nc1c(C(=O)NC2CCCCC2)nsc1C(=O)OCC(=O)NC1CCCCC1	-2%	1%	?	nt	-15%	-2
CC(=O)c1ccc(NC(=O)c2ccn[nH]2)cc1	i	-6%	-20%	-3%	?	0
O=C(Nc1ccc2c(c1)OCO2)c1cccc(Cl)c1	-25%[57.5 µM]	5%	?	-6%	11µM*	-1
CN(C)c1ccc(Cn2ccc3ccccc32)cc1	nt	nt	nt	nt	-20%	nt
O=C(Nc1ccccc1)N1CCC(c2ccccc2)C1 (stereo not drawn)	i	0%	?	-2%	3.2µM*	2
SMILES	PTHR1 agonist	Mito fusion act	BCR signal inh	TCR act	BRCA1 expr act	IL2 activator
O=C(NC1CC1)c1ccc(F)cc1Cl	i	1%	-19%	-2%	-6%	1
Cc1cc(N/N=C/c2ccc3c(c2)OCO3)nc2ccccc12	i	-2%	-8%	-9%	13µM*	1
N/C(=N\OC(=O)Cc1ccccc1)c1ccccc1Cl	i	-8%	?	-4%	14µM*	1
N#Cc1cccc(NC(=O)CSc2ccc3c4c(cccc24)C(=O)c2ccccc2-3)c1	-19%[57.5 µM]	9%	?	-3%	-57%	9
CN(C)CCCCCCNc1nccc(N2CCN(C)CC2)n1	nt	nt	nt	nt	-3%	nt
Cc1ccc(NC(=O)CSc2nc(-c3cccs3)cc(C(F)(F)F)n2)cc1C	-12%	nt	nt	nt	-60%	nt
O=C(O)Cn1cc(C(=O)C2CC2)c2ccccc21	?	-7%	-3%	nt	5%	-1
Cc1nc2ccc(NC(=O)Cc3cccs3)cc2s1	i	-11%	10%	1%	3.5µM*	-1
Cc1cc(C(=O)CSc2nnnn2C)c(C)n1-c1ccc2c(c1)OCCO2	i	3%	?	-3%	7.9µM*	-1
COc1cc2cncnc2cc1OCCCCC(N)=O	nt	nt	nt	nt	12%	nt
CC(C)(C)c1ccccc1OCC(=O)Nc1ccccc1C(=O)NCc1cccnc1	-68%	16µM*	?	-3%	-52%	-1
CC(=O)c1cc(C#N)c(SCCC(C)C)nc1C	-7%	?	?	3%	19%	-2
COc1ccc(C(=O)NCC2OCCc3ccccc32)c(O)c1 (stereo not drawn)	i	14%	?	-7%	11µM*	-2
N/C(=N/OC(=O)c1cccc([N+](=O)[O-])c1)c1cccc([N+](=O)[O-])c1	-15%	1%	6%	nt	7.1µM*	0
O=C(Cc1cccs1)N/N=C/C(Br)=C/c1ccccc1	-10%	-3%	?	nt	5µM*	-2
COc1cc2c(NC3CCN(C(C)C)CC3)nc(N3CCCN(C)CC3)nc2cc1OCCCN1CCCC1	nt	nt	nt	nt	-61%	nt
CCC[N+](C)(C)c1ccc(/C=C/c2ccnc3ccccc23)cc1	nt	nt	nt	nt	-54%	nt
Cc1cnc2ccccc2c1/C=C/c1ccc(N)cc1	nt	nt	nt	nt	-43%	nt
O=C(Cc1ccc(F)cc1)NO	nt	nt	nt	nt	0%	nt
N/C(=N\OC(=O)C1CCCCC1)c1ccccn1	-23%[57.5 µM]	-3%	?	-1%	11µM*	0
COc1ccc(CCNC(=O)CCCCC(=O)NCCc2ccc(OC)c(OC)c2)cc1OC	i	nt	nt	0%	-7%	0
CC(=O)c1cc(C#N)c(SCC(=O)OC(C)(C)C)nc1C	-5%	18%	5%	6%	5.6µM*	-1
CN(Cc1ccccc1)C(=O)N1CCOCC1	i	2%	2%	0%	1%	-2
CCOc1ccc(-c2nc(C#N)c(NCc3ccc4c(c3)OCO4)o2)cc1	-26%	3%	0%	0%[46.1 µM]	4%	-2

Bioassay records deposited in PubChem by National Center for Advancing Translational Sciences (NCATS).
